# Test results taken from paper PMC5540273 (PLoS ONE, 2017).
# Tested on: CDK9
# Conditions: concentration: 1 μM, replicates: in singlicate; n = 1
# 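Note: KINOMEscan kinase panel screen.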
row,SMILES,%Inh [%]
1,Cc1nnc(-c2ccc3occ(-c4ccc(S(C)=O)cc4)c3c2)[nH]1 (stereo not shown),0
2,Cc1cccc(-c2cc(Nc3ccncc3)c3ccccc3n2)n1 [GSK223675],4
3,Cc1csc(-c2nc(Nc3ccncc3)c3ccccc3n2)n1 [GW869640],9
4,Cn1ccc2ncnc(Oc3cccc(C(=O)Nc4ccccc4)c3)c21,1
5,O=C(Nc1n[nH]c2cc(-c3cccc(F)c3F)ccc12)C1CC1 [SB-733894],5
6,Cc1cc(-c2ccc3c(c2)CC[C@@H](N[C@@H](C)c2ccccc2)C3)cnc1N.Cl [GW412617],0
7,Cc1ccc(NC(=O)Nc2cccc(Cl)c2)cc1-c1ccc(C(=O)Nc2ccncc2)cc1 [GSK1398468],0
8,CN(C)CCN(C)C(=O)c1cc(-c2ccncc2)c(-c2ccc(Cl)c(O)c2)o1.Cl.Cl [SB-710397],0
9,O=C(Nc1n[nH]c2nc(-c3nccs3)c(Br)cc12)C1CC1 [SB-742251],0
10,Cc1cccc(-c2nc(C)cc(Nc3ccncc3)n2)n1 [GSK257997],95.9
11,Cc1cccc(-c2nc(Nc3cccc(C(N)=O)c3)c3ccccc3n2)n1 [GW876019],0
12,COc1cc2ncnc(Nc3ccc4nc(-c5ccccc5)[nH]c4c3)c2cc1OC.Cl [GW282450],0
13,CN1C(=O)C(Nc2ccc(Cl)c(C(=O)O)c2)=C(c2ccc(Cl)cc2)C1=O [SB-404290],0
14,Cc1cccc(-c2nc(Nc3ccncc3)c3ccccc3n2)n1 [GW855857],0
15,CCn1c(-c2cccnc2O)nc2cnccc21 [SB-736715],0
16,COc1ccccc1-c1ccc2c(NC(=O)C3CC3)n[nH]c2n1 [SB-711239],0
17,CS(=O)(=O)c1ccc(-c2nc3n(c2-c2ccncc2)CCC3)cc1 [SKF-105942],100
18,CC(C)(C)c1ccc(C(=O)Nc2cn3cc(-c4cccnc4)ccc3n2)cc1,12
19,Cc1c(Cn2ccn3c(=O)cc(N4CCOCC4)nc23)cccc1C(F)(F)F [GSK2289044],0
20,O=C(O)COc1ncnc2cc(-c3ccc4[nH]ncc4c3)sc12,0

# Tested on: CDKL1
# Conditions: concentration: 1 μM, replicates: in singlicate; n = 1
row,SMILES,%Inh [%]
1,Nc1nc(-c2nccs2)c(-c2ccnc3ccccc23)s1 [GW693542],0
2,CC1=C(C(=O)Nc2cc3cn[nH]c3cc2F)C(c2ccc(C(F)(F)F)cc2)CC(=O)N1 (stereo not shown) [GSK429286],0
3,Cc1cccc(-c2nc(Nc3ccc4[nH]ncc4c3)c3ccccc3n2)n1 [GW857175],0
4,Cc1cc(NCC(c2ccccc2)c2ccccc2)nc(NCc2ccc(C(F)(F)F)cc2)n1 [GW497681],0
5,CSc1nn2c(=O)cc(N3CCOCC3)nc2n1Cc1cccc(C(F)(F)F)c1C [GSK2363608],0
6,COC(=O)c1c(-c2ccccc2)c2cc(OC)ccc2c(=O)n1Cc1ccccc1,3
7,Cn1ccc2ncnc(Oc3ccc(Nc4nc5ccccc5[nH]4)cc3)c21,18
8,COc1cc(Nc2nccc(N3CCC(NC(=O)Nc4cc(C)ccc4C)C3)n2)cc(OC)c1OC (stereo not shown) [GSK1379762],0
9,O=C(Nc1ccccc1)Nc1cccc(Oc2ccc3nccn3n2)c1,12
10,Cl.O=C(Nc1cccc(-c2nn3ncccc3c2-c2ccnc(Nc3cccnc3)n2)c1)c1c(F)cccc1F [GSK312879],1
11,CCn1c(-c2ccccn2)nc2cnccc21 [SB-736398],9
12,CC(C)(C)c1ccc(C(=O)Nc2cn3cc(Cl)ccc3n2)cc1,19
13,Cl.NC(=O)c1cccc(Nc2nccc(Nc3ccc(Oc4cccc(Cl)c4)c(Cl)c3)n2)c1 [GW659008],9
14,Cc1ccccc1-n1cnc2c(N)ncnc21 [SKF-97510],14
15,COc1ccc2nc(-c3cccc(C)n3)nc(Nc3ccncc3)c2c1 [GSK204919],4
16,Cc1nnc(-c2ccc3occ(-c4ccc(S(C)=O)cc4)c3c2)[nH]1 (stereo not shown),0
17,Cc1cccc(-c2cc(Nc3ccncc3)c3ccccc3n2)n1 [GSK223675],0
18,Cc1csc(-c2nc(Nc3ccncc3)c3ccccc3n2)n1 [GW869640],6

row,SMILES,%Inh [%]
1,Cn1ccc2ncnc(Oc3cccc(C(=O)Nc4ccccc4)c3)c21,0
2,O=C(Nc1n[nH]c2cc(-c3cccc(F)c3F)ccc12)C1CC1 [SB-733894],37
3,Cc1cc(-c2ccc3c(c2)CC[C@@H](N[C@@H](C)c2ccccc2)C3)cnc1N.Cl [GW412617],0
4,Cc1ccc(NC(=O)Nc2cccc(Cl)c2)cc1-c1ccc(C(=O)Nc2ccncc2)cc1 [GSK1398468],13
5,CN(C)CCN(C)C(=O)c1cc(-c2ccncc2)c(-c2ccc(Cl)c(O)c2)o1.Cl.Cl [SB-710397],0
6,O=C(Nc1n[nH]c2nc(-c3nccs3)c(Br)cc12)C1CC1 [SB-742251],24
7,Cc1cccc(-c2nc(C)cc(Nc3ccncc3)n2)n1 [GSK257997],3
8,Cc1cccc(-c2nc(Nc3cccc(C(N)=O)c3)c3ccccc3n2)n1 [GW876019],36
9,COc1cc2ncnc(Nc3ccc4nc(-c5ccccc5)[nH]c4c3)c2cc1OC.Cl [GW282450],1
10,CN1C(=O)C(Nc2ccc(Cl)c(C(=O)O)c2)=C(c2ccc(Cl)cc2)C1=O [SB-404290],1
11,Cc1cccc(-c2nc(Nc3ccncc3)c3ccccc3n2)n1 [GW855857],47
12,CCn1c(-c2cccnc2O)nc2cnccc21 [SB-736715],13
13,COc1ccccc1-c1ccc2c(NC(=O)C3CC3)n[nH]c2n1 [SB-711239],18
14,CS(=O)(=O)c1ccc(-c2nc3n(c2-c2ccncc2)CCC3)cc1 [SKF-105942],28
15,CC(C)(C)c1ccc(C(=O)Nc2cn3cc(-c4cccnc4)ccc3n2)cc1,39
16,Cc1c(Cn2ccn3c(=O)cc(N4CCOCC4)nc23)cccc1C(F)(F)F [GSK2289044],3
17,O=C(O)COc1ncnc2cc(-c3ccc4[nH]ncc4c3)sc12,11
